Data from ChEMBL document CHEMBL1157539, “Thousands of chemical starting points for antimalarial lead identification” (Nature, 2010).

Assays:
Assay type in all cases: functional
[1] = system: Plasmodium falciparum; assay: GSK_TCMDC: Inhibition of Plasmodium falciparum 3D7 in whole red blood cells, using parasite LDH activity as an index of growth. Test compounds present at 2uM
[2] = system: Plasmodium falciparum; assay: GSK_TCMDC: Inhibition of Plasmodium falciparum Dd2 in whole red blood cells, using parasite LDH activity as an index of growth. Test compounds present at 2uM
[3] = system: HepG2; assay: GSK_TCMDC: Percent inhibition of human HepG2 cell line. Test compounds present at 10uM.

Compound | Inhibition [1] [%] | Inhibition [2] [%] | Inhibition [3] [%]
CCN(CC)CCCNc1nccc(N(C)c2ccc(NC(=O)Nc3cc(C(F)(F)F)ccc3F)cc2)n1.O=C(O)C(F)(F)F | 94 | 19 | 96
CCN(CC)C(=O)C1CCCN(C(=O)Nc2cc(C(F)(F)F)cc(C(F)(F)F)c2)C1 (stereo not drawn) | 86 | 98 | 0
COc1ccc2nccc([C@@H](O)CN3CCC(NS(=O)(=O)c4cc(Br)c(Br)s4)CC3)c2c1 | 92 | 36 | 14
Cc1cc(CN2CC[C@H](NC(=O)c3ccc(Cl)c(Cl)c3)C2)ccc1OCCCN(C)C.O=C(O)C(F)(F)F | 99 | 35 | 41
CC(=O)Nc1sc(C)c(C)c1CN1CCc2ccccc2C1 | 93 | 94 | 0
Cn1cc(C2CCN(CCCCNC(=O)c3ccc(-c4ccc(C(F)(F)F)cc4)c(CO)c3)CC2)c2ccccc21 | 88 | 16 | 67
O=C(NC1CC1)c1cnc(N2CCC(Oc3ccc(Cl)cc3)CC2)c(Cl)c1 | 86 | 75 | 12
CN1CCCc2ccc(NC(=O)Nc3ccc(Cl)c(Cl)c3)cc2C1 | 89 | 22 | 0
N#Cc1ccc(Sc2nnc(-c3ccccc3Cl)n2CC2CCCCC2)cc1[N+](=O)[O-] | 85 | 34 | 30
CC(CN(C)C)C(=O)Nc1cccc(-c2cccc(-c3nc4ccccc4[nH]3)c2)c1 (stereo not drawn) | 94 | 25 | 42
CN(C)Cc1cccc(-c2cnc(N)c(-c3nc4cc(S(C)(=O)=O)ccc4[nH]3)c2)c1.O=C(O)C(F)(F)F | 100 | 61 | 27
Cc1cccc2nc(-c3ccc(-c4cccc(NCc5cn6cccnc6n5)c4)cc3)[nH]c12 | 94 | 63 | 9
CC(C)CNCc1cccc(-c2cccc(CN(CCN(C)C)C(=O)NCCc3ccccc3)c2)c1.O=C(O)C(F)(F)F | 99 | 83 | 84
CN(C)CC(=O)Nc1cccc(Nc2nccc(NCC(O)c3ccccc3)n2)c1 (stereo not drawn) | 100 | 3 | 30
CC(C)(C)C/C=C\c1ccc(C(=O)NCC2CC2)cc1 | 94 | 88 | 0
O=C(Nc1cccc(CCNCc2ccccc2)c1)Nc1cccc2ccccc12.O=C(O)C(F)(F)F | 100 | 8 | 13
